Some targets named below: RELARELA (p65 homodimer) (Homo sapiens, UniProt Q04206 1-307); p50p50 homodimer (Homo sapiens, UniProt P19838 7-356); RELB subunit;p50 subunit (Homo sapiens;Homo sapiens, UniProt Q01201;P19838 120-401;7-356).
Assay in all cases: protein binding microarray; high values mean tight binding
Settings in all cases: dsDNA, one strand shown

Another assay addresses T1, p52p52 homodimer (Homo sapiens, UniProt Q00653 4-332).
T1 sequence: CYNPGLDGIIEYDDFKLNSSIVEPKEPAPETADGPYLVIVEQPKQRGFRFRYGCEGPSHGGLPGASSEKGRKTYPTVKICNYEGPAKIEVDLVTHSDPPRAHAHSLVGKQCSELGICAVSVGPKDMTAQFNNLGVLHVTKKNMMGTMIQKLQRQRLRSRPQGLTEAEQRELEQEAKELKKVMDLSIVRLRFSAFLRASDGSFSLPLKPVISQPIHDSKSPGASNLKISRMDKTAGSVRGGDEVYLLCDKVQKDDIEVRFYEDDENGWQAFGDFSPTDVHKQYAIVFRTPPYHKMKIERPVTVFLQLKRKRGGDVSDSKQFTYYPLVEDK

Assay [1] deals with RELA (p65) subunit of heterodimer;p50 subunit (Homo sapiens;Homo sapiens, UniProt Q04206;P19838 1-307;7-356).
Assay [2] concerns the target RELA (p65) subunit of heterodimer;p52 subunit (Homo sapiens;Homo sapiens, UniProt Q04206;Q00653 1-307;4-332).
The target in the next assay is T2, RELB subunit;p52 subunit (Homo sapiens;Homo sapiens, UniProt Q01201;Q00653 120-401;4-332).
T2 sequence 1: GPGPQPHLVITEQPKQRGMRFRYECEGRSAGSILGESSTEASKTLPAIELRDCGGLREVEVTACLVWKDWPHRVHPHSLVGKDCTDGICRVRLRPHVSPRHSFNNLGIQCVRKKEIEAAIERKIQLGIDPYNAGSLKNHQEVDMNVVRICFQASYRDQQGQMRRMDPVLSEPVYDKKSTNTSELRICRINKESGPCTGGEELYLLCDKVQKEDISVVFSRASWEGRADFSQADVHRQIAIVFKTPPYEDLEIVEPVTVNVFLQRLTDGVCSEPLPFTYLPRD
T2 sequence 2: T1 sequence

The target of assay [3] is C-Rel subunit;p50 subunit (Homo sapiens;Homo sapiens, UniProt Q04864;P19838 1-285;7-356).
Assay [4] concerns the target T3, C-Rel subunit;p52 subunit (Homo sapiens;Homo sapiens, UniProt Q04864;Q00653 1-285;4-332).
T3 sequence 1: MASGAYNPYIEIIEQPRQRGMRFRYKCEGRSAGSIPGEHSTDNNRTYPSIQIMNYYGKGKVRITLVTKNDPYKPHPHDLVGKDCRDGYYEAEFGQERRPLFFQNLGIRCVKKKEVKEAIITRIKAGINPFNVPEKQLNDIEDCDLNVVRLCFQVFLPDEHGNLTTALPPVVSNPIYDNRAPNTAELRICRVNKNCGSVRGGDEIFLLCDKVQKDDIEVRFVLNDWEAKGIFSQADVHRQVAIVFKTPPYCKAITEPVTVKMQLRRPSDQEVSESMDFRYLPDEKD
T3 sequence 2: T1 sequence

Sequence of RELA (p65) subunit of heterodimer;p50 subunit (Q04206 1-307, chain 1 of 2): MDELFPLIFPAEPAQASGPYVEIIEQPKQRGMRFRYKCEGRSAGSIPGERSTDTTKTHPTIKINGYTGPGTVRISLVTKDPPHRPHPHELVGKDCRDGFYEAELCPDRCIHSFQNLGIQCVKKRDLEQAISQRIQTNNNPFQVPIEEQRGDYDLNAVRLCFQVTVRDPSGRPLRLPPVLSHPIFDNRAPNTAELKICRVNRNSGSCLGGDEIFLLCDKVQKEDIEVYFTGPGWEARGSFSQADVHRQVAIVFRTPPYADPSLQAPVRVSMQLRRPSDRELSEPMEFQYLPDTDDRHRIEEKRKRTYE
Sequence of RELA (p65) subunit of heterodimer;p50 subunit (P19838 7-356, chain 2 of 2): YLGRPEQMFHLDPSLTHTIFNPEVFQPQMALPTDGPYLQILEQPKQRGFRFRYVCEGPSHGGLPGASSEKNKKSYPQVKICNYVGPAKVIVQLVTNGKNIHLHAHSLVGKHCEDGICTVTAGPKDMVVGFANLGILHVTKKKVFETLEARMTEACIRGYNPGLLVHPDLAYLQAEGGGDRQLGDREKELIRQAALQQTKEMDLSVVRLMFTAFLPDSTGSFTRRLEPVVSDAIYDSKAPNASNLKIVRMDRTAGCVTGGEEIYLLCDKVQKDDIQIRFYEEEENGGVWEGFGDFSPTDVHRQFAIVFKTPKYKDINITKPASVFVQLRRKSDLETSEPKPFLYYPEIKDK
Sequence of RELARELA (p65 homodimer) (Q04206 1-307): as the sequence (Q04206 1-307, chain 1 of 2) above
Sequence of p50p50 homodimer (P19838 7-356): as the sequence (P19838 7-356, chain 2 of 2) above

In the case of AGAGGTTCCCC, the binding signal with RELARELA (p65 homodimer) is 0.439 z-score; with p50p50 homodimer, 1.06 z-score; with p52p52 homodimer, 1.33 z-score; in [1], 1.54 z-score; in assay [2], 1.33 z-score; in the assay with RELB subunit;p50 subunit, 1.41 z-score. Moreover, the binding signal in the assay with RELB subunit;p52 subunit amounted to 1.64 z-score; in [3] it was 1.37 z-score; in assay [4], 1.14 z-score.

On to CGGGAGATCCT, for which the binding signal with RELARELA (p65 homodimer) was -0.093 z-score; with p50p50 homodimer, 0.247 z-score; with p52p52 homodimer, 0.164 z-score; in assay [1], -0.217 z-score; in assay [2] it was 0.0606 z-score; in the assay with RELB subunit;p50 subunit it was 0.132 z-score. For the same sequence, the binding signal with RELB subunit;p52 subunit was 0.152 z-score; in [3], -0.227 z-score; in [4], 0.0327 z-score.

GAAGGCATCCT: the binding signal is -0.848 z-score with RELARELA (p65 homodimer); -1.34 z-score with p50p50 homodimer; -0.851 z-score with p52p52 homodimer; -1.13 z-score in assay [1]; -1.21 z-score in assay [2]; -1.29 z-score in the assay with RELB subunit;p50 subunit. The values for the binding signal (with RELB subunit;p52 subunit; in [3]; in [4]) were -1.12 z-score, -1.72 z-score and -1.14 z-score, respectively.

As for GAGGTGGTCCT, the binding signal is -0.284 z-score in the assay with RELARELA (p65 homodimer); -0.198 z-score with p50p50 homodimer; -0.03 z-score with p52p52 homodimer; -0.746 z-score in assay [1]; -0.496 z-score in assay [2]; -0.46 z-score with RELB subunit;p50 subunit. For the same sequence, the values for the binding signal (with RELB subunit;p52 subunit; in assay [3]; in assay [4]) were -0.352 z-score, -1.08 z-score and -0.521 z-score, respectively.

For GAAATCGCCCC, the binding signal in the assay with RELARELA (p65 homodimer) is 0.357 z-score; with p50p50 homodimer, 0.544 z-score; in the assay with p52p52 homodimer it was 0.298 z-score; in assay [1], 0.401 z-score; in assay [2], 0.557 z-score; in the assay with RELB subunit;p50 subunit it was 0.494 z-score. The binding signal with RELB subunit;p52 subunit was determined as 0.759 z-score; in assay [3], 0.842 z-score; in [4], 0.389 z-score.

Turning to AGGATAGCCCT, the binding signal with RELARELA (p65 homodimer) was -0.44 z-score; in the assay with p50p50 homodimer it was -1.05 z-score; with p52p52 homodimer, -0.582 z-score; in assay [1], -0.78 z-score; in assay [2] it was -0.902 z-score; with RELB subunit;p50 subunit, -0.841 z-score. In addition, the binding signal with RELB subunit;p52 subunit is -0.772 z-score; in assay [3] it was -0.982 z-score; in assay [4] it was -0.688 z-score.

Turning to GAAGATGCCCC, the binding signal in the assay with RELARELA (p65 homodimer) was determined as 0.0529 z-score; with p50p50 homodimer it was 0.407 z-score; with p52p52 homodimer, 0.0127 z-score; in assay [1], 0.599 z-score; in assay [2] it was 0.186 z-score; with RELB subunit;p50 subunit, 0.421 z-score. Moreover, the binding signal with RELB subunit;p52 subunit was 0.376 z-score; in assay [3] it was 0.679 z-score; in assay [4] it was 0.228 z-score.

On to GAAAATATCCT, for which the binding signal was -0.0981 z-score in the assay with RELARELA (p65 homodimer); -1.17 z-score with p50p50 homodimer; -0.53 z-score in the assay with p52p52 homodimer; -0.742 z-score in assay [1]; -0.608 z-score in assay [2]; -1.05 z-score in the assay with RELB subunit;p50 subunit. Further, the figures for the binding signal (with RELB subunit;p52 subunit; in [3]; in assay [4]) were -0.797 z-score, -0.995 z-score and -0.675 z-score, respectively.

Consider CAAATGGTCCT, for which the binding signal in the assay with RELARELA (p65 homodimer) was -0.0232 z-score; in the assay with p50p50 homodimer, -1.33 z-score; with p52p52 homodimer, -0.481 z-score; in assay [1] it was -1.22 z-score; in assay [2], -0.808 z-score; in the assay with RELB subunit;p50 subunit, -0.726 z-score. Further, the values for the binding signal (with RELB subunit;p52 subunit; in assay [3]; in assay [4]) were -0.534 z-score, -1.3 z-score and -0.727 z-score, respectively.

Turning to GGGAAGACCCT, the binding signal with RELARELA (p65 homodimer) was 0.871 z-score; with p50p50 homodimer it was 0.365 z-score; with p52p52 homodimer it was 1.66 z-score; in assay [1], 1 z-score; in assay [2] it was 1.17 z-score; with RELB subunit;p50 subunit it was 0.374 z-score. Also, the binding signal with RELB subunit;p52 subunit amounted to 1.01 z-score; in assay [3], 0.481 z-score; in [4] it was 1.03 z-score.

As for CAGAATTCCCC, the binding signal with RELARELA (p65 homodimer) came out at 3.2 z-score; with p50p50 homodimer, 1.49 z-score; with p52p52 homodimer it was 2.61 z-score; in [1] it was 2.25 z-score; in assay [2], 2.29 z-score; with RELB subunit;p50 subunit, 2.26 z-score. Besides, the binding signal with RELB subunit;p52 subunit came to 2.21 z-score; in assay [3], 1.73 z-score; in [4], 2.61 z-score.

Turning to CAGAAGGCCCC, the binding signal with RELARELA (p65 homodimer) is -0.908 z-score; with p50p50 homodimer, -0.224 z-score; in the assay with p52p52 homodimer, -0.259 z-score; in [1], -0.114 z-score; in assay [2] it was -0.223 z-score; in the assay with RELB subunit;p50 subunit it was -0.248 z-score. For the same sequence, the binding signal is -0.262 z-score in the assay with RELB subunit;p52 subunit, -0.241 z-score in assay [3] and -0.183 z-score in [4].

Regarding AAGAGTACCCT, the binding signal in the assay with RELARELA (p65 homodimer) was -0.409 z-score; with p50p50 homodimer, 0.828 z-score; with p52p52 homodimer, 0.248 z-score; in assay [1] it was 0.398 z-score; in assay [2] it was 0.224 z-score; in the assay with RELB subunit;p50 subunit, 0.66 z-score. Further, the binding signal was found to be 0.374 z-score with RELB subunit;p52 subunit, 0.116 z-score in [3] and 0.104 z-score in [4].

Regarding AGAGGAATCCC, the binding signal in the assay with RELARELA (p65 homodimer) is 0.476 z-score; with p50p50 homodimer, 0.189 z-score; with p52p52 homodimer, 0.335 z-score; in assay [1] it was 0.188 z-score; in assay [2], 0.227 z-score; in the assay with RELB subunit;p50 subunit, 0.0745 z-score. For the same sequence, the binding signal was determined as 0.269 z-score in the assay with RELB subunit;p52 subunit, 0.405 z-score in [3] and 0.416 z-score in assay [4].

AGAATGTTCCT: the binding signal with RELARELA (p65 homodimer) is 0.037 z-score; in the assay with p50p50 homodimer, -1.47 z-score; with p52p52 homodimer, -0.491 z-score; in assay [1], -0.64 z-score; in [2] it was -0.735 z-score; with RELB subunit;p50 subunit, -0.963 z-score. In addition, the binding signal with RELB subunit;p52 subunit is -0.948 z-score; in assay [3] it was -1.17 z-score; in assay [4], -0.63 z-score.

The values above are taken from publication PMC3218832.
